PubChem BioAssay (Tox21)
Inconclusive results are not listed. Entries that show only a call come without a potency. The source made the active and inactive calls. Unless noted, calls follow the shape of the full dose curve.

What was measured:
[1] = target: Gonadotropin-releasing hormone receptor (Homo sapiens) (UniProt P30968); assay: Human gonadotropin-releasing hormone receptor (GnRHR) small molecule agonists, calcium flux assay in GnRHR-HEK293 cells (AID 1920063); also: nearly all actives have a fitted effect of over 35% in size
How it was run: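 HEK293 cells stably expressing human GnRHR were plated 18 h at 37 °C, loaded with calcium dye 1 h at 37 °C, then given compound in agonist mode; fluorescence (Ex/Em 480/540) read kinetically for 3 min at 1 s intervals.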

[2] = target: KiSS-1 receptor (Homo sapiens) (UniProt Q969F8); assay: Human kisspeptin (KISS1R) small molecule agonists, calcium flux assay in KISS1R-HEK293 cells (AID 1920064; active = well fitted activation curve with a large enough effect in the repeat runs)
How it was run: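 HEK293 cells stably expressing human KISS1R were plated 18 h at 37 °C, loaded with calcium dye for 1 h at 37 °C, then given compound by pin tool. Fluorescence (Ex/Em 480/540) was read kinetically for 3 min.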

[3] = G protein-coupled receptor (GPCR) small molecule agonists, calcium flux assay: HEK293 wild type cell line counter screen (AID 1920065)
How it was run: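 Cells were plated and cultured 18 h at 37 C/5% CO2, then loaded with calcium dye for 1 h at 37 C. Compounds in DMSO were pin-transferred in agonist mode, and fluorescence (Ex/Em 480/540) was read kinetically for 3 min at 1 s intervals.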

[4] = p53 small molecule agonists, cell-based qHTS assay with human liver microsomes (AID 1963577)
How it was run: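 p53RE-bla reporter cells were pre-incubated 5 h at 37 C, then treated with compounds plus human liver microsomes (0.5 mg/mL final) and NADPH (0.5 mg/mL final) for 16 h at 37 C. Beta-lactamase activity was read by LiveBLAzer fluorescence after 2 h at room temperature.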

[5] = p53 small molecule agonists, cell-based qHTS assay with rat liver microsomes (AID 1963578)
How it was run: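 p53RE-bla cells were exposed to compounds together with rat liver microsomes (0.5 mg/mL final) and NADPH (0.5 mg/mL final) for 16 h at 37 C, then read by LiveBLAzer beta-lactamase fluorescence after 2 h at room temperature.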

[6] = p53 small molecule agonists, cell-based qHTS assay with human liver microsomes: qHTS cell viability counter screen (AID 1963579); also: nearly all actives have a fitted effect of over 45% in size
How it was run: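 p53RE-bla cells (4,000/well) were pre-incubated 5 h at 37 C, then given compounds in DMSO plus human liver microsomes (0.5 mg/mL final) and NADPH (0.5 mg/mL final) for 16 h at 37 C. Viability was read by CellTiter-Glo luminescence.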

[7] = p53 small molecule agonists, cell-based qHTS assay with rat liver microsomes: qHTS cell viability counter screen (AID 1963580); also: nearly all actives have a fitted effect of over 45% in size; also: potency is read from the fitted curve at half-maximal effect
How it was run: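 p53RE-bla HCT-116 cells were exposed 16 h at 37 C to compounds with rat liver microsomes (0.5 mg/mL) and NADPH (0.5 mg/mL). Viability was measured in the same wells as ATP content by CellTiter-Glo luminescence.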

[8] = p53 small molecule agonists, cell-based qHTS assay: qHTS cell viability counter screen (AID 1963581); also: nearly all actives have a fitted effect of over 45% in size
How it was run: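 p53RE-bla HCT-116 cells were exposed to compounds for 16 h at 37 C; after the beta-lactamase FRET read in the same wells, CellTiter-Glo was added and luminescence (intracellular ATP) read after 30 min at room temperature.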

[9] = p53 small molecule agonists, cell-based qHTS assay (AID 1963582; active = well fitted activation curve with a large enough effect in the signal ratio in the repeat runs, not every such curve was filed as active; the % refers to the signal ratio)
How it was run: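 p53RE-bla beta-lactamase reporter cells rested 5 h at 37 C/5% CO2, then received compounds in DMSO by pin transfer and were incubated 16 h at 37 C. LiveBLAzer B/G FRET substrate was loaded for 2 h at room temperature before fluorescence reading.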

[10] = target: 5-hydroxytryptamine receptor 2A (Homo sapiens) (UniProt P28223); assay: 5-hydroxytryptamine receptor 2A (HTR2A) small molecule agonists, cell-based qHTS assay (AID 1963587); also: nearly all actives have a fitted effect of over 30% in size
How it was run: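 CHO cells stably expressing human HTR2A, plated 18 h, loaded with calcium dye 1 h at 37 C. Agonist mode: compounds added and intracellular calcium fluorescence recorded kinetically for 2 min at 1 sec intervals.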

[11] = target: Muscarinic acetylcholine receptor M1 (Homo sapiens) (UniProt P11229); assay: Cholinergic receptor muscarinic 1 (CHRM1) small molecule antagonists, cell-based qHTS assay (AID 1963588); also: nearly all actives have a fitted effect of over 40% in size
How it was run: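 CHRM1-CHO calcium-flux assay, antagonist mode. Cells were seeded 18 h, dye-loaded 1 h at 37 C and given compound for 5 min at RT, then acetylcholine was added at 50nM. FDSS fluorescence was read 3 min; 15 concentrations, three runs.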

[12] = cAMP Responsive Elements (CRE) small molecule agonists, cell-based qHTS assay (AID 1963590)
How it was run: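 CRE-bla HEK 293T cells in DMEM with 10% dialyzed FBS, NEAA, pyruvate and 25 mM HEPES were plated 18 h at 37 C/5% CO2, then exposed to compounds in DMSO for 3 h before LiveBLAzer B/G FRET substrate addition.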

[13] = cAMP Responsive Elements (CRE) small molecule antagonists, cell-based qHTS assay (AID 1963591; active = well fitted inhibition curve with a large enough effect in the signal ratio in the repeat runs, not every such curve was filed as active; the % refers to the signal ratio)
How it was run: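 CRE-bla HEK293T cells were plated 18 h at 37 °C/5% CO2, pinned with compound in DMSO, then stimulated with NKH477 at 0.25 uM final for 3 h. LiveBLAzer B/G FRET substrate was added and plates incubated 2 h at room temperature.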

[14] = target: Beta-2 adrenergic receptor (Homo sapiens) (UniProt P07550); assay: Adrenergic beta2 receptor (ADRB2) small molecule antagonists, cell-based qHTS assay (AID 1963592); also: series mostly up to about 92 µM; nearly all actives have a fitted effect of over 50% in size
How it was run: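 Cells (CHO, stable ADRB2 overexpression) incubated 18-20hr at 37C; compounds added from DMSO; agonist mix (1nM isoproterenol, 100uM IBMX, 25uM Ro-20-1724) added; 0.5hr RT; d2-cAMP and anti-cAMP-cryptate added; 1hr RT; 665/615 nm read.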

[15] = target: D(2) dopamine receptor (Homo sapiens) (UniProt P14416); assay: Dopamine D2 receptor (DRD2) small molecule agonists, cell-based qHTS assay (AID 1963594); also: nearly all actives have a fitted effect of over 35% in size
How it was run: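 HEK293 cells stably expressing human DRD2, pre-treated with PDE inhibitor Ro20-1724 (0.1 mM final) and compound 10 min at room temperature, then stimulated with NKH477 (200nM […]) for 30 min. cAMP read by HTRF (665/620 nm).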

[16] = target: D(2) dopamine receptor (Homo sapiens) (UniProt P14416); assay: Dopamine D2 receptor (DRD2) small molecule antagonists, cell-based qHTS assay (AID 1963595; active = well fitted inhibition curve with a large enough effect in the signal ratio in the repeat runs, with a control signal flat; the % refers to the signal ratio)
How it was run: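 Readout: HTRF cAMP, cAMP-d2 competing with cellular cAMP for anti-cAMP cryptate, read after 1 h. Cells: DRD2-HEK293. Conditions: 0.1 mM Ro20-1724, 12 nM quinpirole, 200 nM NKH477, 30 min RT.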

[17] = target: 5-hydroxytryptamine receptor 2A (Homo sapiens) (UniProt P28223); assay: 5-hydroxytryptamine receptor 2A (HTR2A) small molecule antagonists, cell-based qHTS assay (AID 1963586); also: nearly all actives have a fitted effect of over 45% in size
How it was run: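 Antagonist-mode intracellular calcium assay: DOI (4 nM) added after 5 min compound pre-incubation at room temperature to dye-loaded HTR2A-CHO cells. Fluorescence followed for 3 min, sampled every second.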

[18] = target: Muscarinic acetylcholine receptor M1 (Homo sapiens) (UniProt P11229); assay: Cholinergic receptor muscarinic 1 (CHRM1) small molecule agonists, cell-based qHTS assay (AID 1963589); also: nearly all actives have a fitted effect of over 35% in size
How it was run: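 CHO cells stably expressing human CHRM1, seeded 18 h at 37 C/5% CO2, dye-loaded 1 h at 37 C, then given compound in agonist mode; intracellular calcium fluorescence read kinetically at 1 s intervals. Fifteen concentrations, three independent runs.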

[19] = target: Beta-2 adrenergic receptor (Homo sapiens) (UniProt P07550); assay: Adrenergic beta2 receptor (ADRB2) small molecule agonists, cell-based qHTS assay (AID 1963593);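 also: CHO cells stably overexpressing human ADRB2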
How it was run: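 CHO cells stably over-expressing ADRB2 were plated overnight at 37C, then dosed with compounds plus a stimulation mix containing 100uM IBMX and 25uM Ro-20-1724 for 0.5hr at room temperature. cAMP was measured by HTRF competition, 1hr.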

Sequence of Gonadotropin-releasing hormone receptor (Homo sapiens) (P30968 whole entry, looked up): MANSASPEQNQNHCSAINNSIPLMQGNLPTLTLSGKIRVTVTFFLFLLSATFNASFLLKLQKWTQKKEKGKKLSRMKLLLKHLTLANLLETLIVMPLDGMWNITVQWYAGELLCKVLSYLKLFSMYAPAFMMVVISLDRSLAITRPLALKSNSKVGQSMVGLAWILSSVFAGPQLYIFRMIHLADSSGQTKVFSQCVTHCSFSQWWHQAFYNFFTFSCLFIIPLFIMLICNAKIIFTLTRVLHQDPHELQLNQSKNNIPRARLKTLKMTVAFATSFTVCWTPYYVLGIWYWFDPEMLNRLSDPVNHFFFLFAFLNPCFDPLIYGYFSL
Sequence of 5-hydroxytryptamine receptor 2A (Homo sapiens) (P28223 whole entry, looked up): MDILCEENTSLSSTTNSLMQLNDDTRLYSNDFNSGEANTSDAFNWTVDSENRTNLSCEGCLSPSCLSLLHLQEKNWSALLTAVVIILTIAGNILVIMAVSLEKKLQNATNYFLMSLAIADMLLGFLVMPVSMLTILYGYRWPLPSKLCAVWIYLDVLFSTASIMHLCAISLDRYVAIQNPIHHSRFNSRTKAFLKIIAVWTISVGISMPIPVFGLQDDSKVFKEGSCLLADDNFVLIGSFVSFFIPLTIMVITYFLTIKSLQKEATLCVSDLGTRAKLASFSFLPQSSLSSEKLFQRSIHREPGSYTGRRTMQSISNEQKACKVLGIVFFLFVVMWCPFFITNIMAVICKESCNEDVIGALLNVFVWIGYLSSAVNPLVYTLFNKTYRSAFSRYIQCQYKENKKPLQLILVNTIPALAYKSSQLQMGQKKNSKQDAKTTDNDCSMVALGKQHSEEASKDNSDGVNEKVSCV
Sequence of D(2) dopamine receptor (Homo sapiens) (P14416 whole entry, looked up): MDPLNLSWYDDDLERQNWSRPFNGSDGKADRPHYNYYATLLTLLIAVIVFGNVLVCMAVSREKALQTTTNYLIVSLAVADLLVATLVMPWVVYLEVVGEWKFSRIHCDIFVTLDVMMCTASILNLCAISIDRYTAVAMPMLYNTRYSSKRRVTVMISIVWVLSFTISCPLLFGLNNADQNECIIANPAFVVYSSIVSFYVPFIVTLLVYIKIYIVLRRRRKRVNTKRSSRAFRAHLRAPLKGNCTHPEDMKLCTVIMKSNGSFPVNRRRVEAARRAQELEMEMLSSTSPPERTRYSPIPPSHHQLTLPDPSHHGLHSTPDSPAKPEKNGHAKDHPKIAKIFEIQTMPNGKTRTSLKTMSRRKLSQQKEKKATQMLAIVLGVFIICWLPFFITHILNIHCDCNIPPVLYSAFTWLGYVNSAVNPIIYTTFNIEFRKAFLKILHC
Sequence of Muscarinic acetylcholine receptor M1 (Homo sapiens) (P11229 whole entry, looked up): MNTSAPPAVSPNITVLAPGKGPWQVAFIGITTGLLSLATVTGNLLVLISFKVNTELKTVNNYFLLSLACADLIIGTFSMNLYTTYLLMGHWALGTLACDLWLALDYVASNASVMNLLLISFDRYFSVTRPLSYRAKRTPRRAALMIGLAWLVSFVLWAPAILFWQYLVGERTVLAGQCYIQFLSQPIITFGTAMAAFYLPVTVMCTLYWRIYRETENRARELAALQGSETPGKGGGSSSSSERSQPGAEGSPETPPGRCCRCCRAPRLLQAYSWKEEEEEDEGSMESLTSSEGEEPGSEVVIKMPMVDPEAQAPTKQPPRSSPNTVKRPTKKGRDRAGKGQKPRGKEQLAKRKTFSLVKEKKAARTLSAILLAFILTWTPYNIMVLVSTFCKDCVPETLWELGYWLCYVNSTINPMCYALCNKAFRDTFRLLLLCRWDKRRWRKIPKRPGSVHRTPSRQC
Sequence of KiSS-1 receptor (Homo sapiens) (Q969F8 whole entry, looked up): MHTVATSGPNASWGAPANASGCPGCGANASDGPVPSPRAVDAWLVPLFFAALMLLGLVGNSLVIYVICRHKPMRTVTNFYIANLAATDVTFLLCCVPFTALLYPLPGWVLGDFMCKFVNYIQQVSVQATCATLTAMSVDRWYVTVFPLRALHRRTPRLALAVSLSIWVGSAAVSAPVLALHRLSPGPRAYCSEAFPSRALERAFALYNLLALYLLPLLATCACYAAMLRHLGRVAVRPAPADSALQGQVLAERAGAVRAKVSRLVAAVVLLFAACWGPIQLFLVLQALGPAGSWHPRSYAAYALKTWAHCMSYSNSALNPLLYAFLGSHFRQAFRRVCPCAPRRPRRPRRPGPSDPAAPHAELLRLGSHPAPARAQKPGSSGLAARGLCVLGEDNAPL
Sequence of Beta-2 adrenergic receptor (Homo sapiens) (P07550 whole entry, looked up): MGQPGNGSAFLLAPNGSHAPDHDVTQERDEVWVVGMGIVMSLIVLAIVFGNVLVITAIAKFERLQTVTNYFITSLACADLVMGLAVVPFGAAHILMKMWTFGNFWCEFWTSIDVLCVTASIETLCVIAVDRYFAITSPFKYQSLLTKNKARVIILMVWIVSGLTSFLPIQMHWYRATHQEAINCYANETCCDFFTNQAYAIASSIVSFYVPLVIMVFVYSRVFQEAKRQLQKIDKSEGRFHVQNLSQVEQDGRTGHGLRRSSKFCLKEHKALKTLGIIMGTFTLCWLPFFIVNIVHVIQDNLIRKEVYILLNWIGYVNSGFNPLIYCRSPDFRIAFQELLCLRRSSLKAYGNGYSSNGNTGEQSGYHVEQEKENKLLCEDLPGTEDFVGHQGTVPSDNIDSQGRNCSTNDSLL

| SMILES | Potency [1] | Potency [2] | Potency [3] | Potency [4] | Potency [5] | Potency [6] | Potency [7] | Potency [8] | Potency [9] | Potency [10] | Potency [11] | Potency [12] | Potency [13] | Potency [14] | Potency [15] | Potency [16] | Potency [17] | Potency [18] | Potency [19] |
| --- | --- | --- | --- | --- | --- | --- | --- | --- | --- | --- | --- | --- | --- | --- | --- | --- | --- | --- | --- |
| Clc1cc(C(Cl)(Cl)Cl)cnc1Cl | inactive | inactive | inactive | inactive | inactive | inactive | inactive | inactive | inactive | inactive | inactive | inactive | inactive | inactive | inactive | inactive | – | – | – |
| O=C1Nc2ccc(Cl)cc2C(c2ccccc2)=NC1O (stereo not given) | inactive | inactive | inactive | – | – | – | – | inactive | inactive | inactive | inactive | inactive | – | inactive | inactive | inactive | inactive | inactive | inactive |
| COCCOCCO | inactive | inactive | inactive | – | – | – | 1620 nM (active) | – | – | inactive | inactive | inactive | inactive | inactive | – | – | – | – | – |
| Clc1ccc(CSC(Cn2ccnc2)c2ccc(Cl)cc2Cl)cc1 (stereo not given) | inactive | inactive | inactive | inactive | inactive | – | inactive | – | – | – | – | inactive | – | inactive | inactive | inactive | – | – | inactive |
| O=[N+]([O-])O.O=[N+]([O-])O.[Cd] | inactive | inactive | inactive | – | – | inactive | inactive | inactive | – | – | inactive | inactive | – | inactive | inactive | – | – | inactive | – |
| CCCCCCCCCCCCCCC(Br)C(=O)O (stereo not given) | inactive | inactive | inactive | inactive | inactive | inactive | inactive | – | – | inactive | inactive | inactive | – | inactive | inactive | inactive | inactive | – | inactive |
| CCCSP(=S)(OCC)Oc1ccc(SC)cc1 (stereo not given) | inactive | inactive | inactive | – | – | – | inactive | inactive | inactive | inactive | inactive | inactive | inactive | – | inactive | inactive | inactive | inactive | inactive |
| Nc1ccccc1C(=O)Oc1ccc2ccccc2c1 | inactive | inactive | inactive | inactive | inactive | inactive | inactive | – | inactive | inactive | inactive | – | – | inactive | inactive | inactive | inactive | inactive | – |
| [Cl-].[Cl-].[Sn+2] | inactive | inactive | inactive | – | – | – | inactive | inactive | – | inactive | inactive | inactive | inactive | inactive | inactive | inactive | inactive | inactive | – |
